Compound activity: PubChem BioAssay, Center for Chemical Genomics, University of Michigan
Dicer processing = inhibitors of human Dicer processing of pre-microRNA. Q9UPY3. cat-ELCCA pre-miR-21 Dicer processing, chemiluminescence; stronger effect = higher value. z-score at 25 µM. 47,000 compounds, 6% hits; in the data active = z-score above about 3, passing the limit was not always enough;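 note: higher signal means more uncleaved substrate so more Dicer inhibition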
Each line names hits and unclear results; the compound was inactive in the other large screens. This excerpt belongs to a sample that is enriched for hits.

O[C@@H]1C2C3CC4C5C3C1C(c1ccccc1)(C42)[C@H]5O (stereo partly specified)	none
O=[N+]([O-])c1c(N2CCCC2)ccc2nsnc12	none
COc1ccc(C(=O)CSc2n[nH]c(-c3ccco3)n2)cc1	none
O=C(CSc1nc(-c2ccccc2)cn1-c1ccccc1)NC(=O)Nc1ccccc1	Dicer processing 3.38
COc1ccc(C2C(C(=O)O)c3ccccc3C(=O)N2Cc2ccc(F)cc2)cc1 (stereo unspecified)	none
O=C(Nc1ccc(N2CCOCC2)cc1)c1ncn[nH]1	none
Cc1cccn2cc(-c3cccc(S(=O)(=O)N4CC(C)CC(C)C4)c3)nc12 (stereo unspecified)	none
Cn1c(SCC(=O)c2c[nH]c3ccccc23)nnc1-c1cccs1	none
FC(F)(F)c1ccnc(Oc2ccc(I)cc2)n1	none
O=C(c1cccnc1)N(c1ccc2oc(=O)sc2c1)S(=O)(=O)c1ccc(F)cc1	Dicer processing 11
Cn1ncc(Br)c1NC(=O)Nc1cccc2ccccc12	none
CCN1C(=O)C(O)(c2c[nH]c3ccccc23)c2ccccc21 (stereo unspecified)	none
CCOC(=O)c1ccc2nc3c(nc2c1)C(O)=C3O	none
CCOc1ccc(CN2CCN(Cc3cc(Br)ccc3O)CC2)cc1	none
O=C1CC(C(=O)Nc2cccc(Cl)c2)n2c(nc3ccccc32)N1 (stereo unspecified)	none
C/C(=N\NC(=S)Nc1ccc(C(C)C)cc1)c1ccco1	Dicer processing 3
Cn1cnnc1SCc1cccc2ccccc12	none
O=C(Nc1c(-c2ccccc2)nc2ccc(Cl)cn12)c1ccco1	none
CC1=C(C(=O)OCC2CCCO2)C(c2ccc3c(c2)OCO3)C2=C(CC(C)(C)CC2=O)N1 (stereo unspecified)	none
COc1ccc(C2c3c(oc4ccccc4c3=O)C(=O)N2c2ccccn2)cc1 (stereo unspecified)	Dicer processing 4.1
CCOC(=O)c1c(NC(=O)CSc2nnc3c(n2)[nH]c2ccccc23)sc2c1CCCC2	none
COc1ccc(C2Oc3ccccc3C3CC(c4ccccc4O)=NN32)c(OC)c1 (stereo unspecified)	none
CCOC(=O)c1c(NC(=S)N2CCN(c3ccccc3)CC2)sc2c1CCCC2	none
Cn1cc(C2CC(=O)N(c3ccc(O)cc3)C2=O)c2ccccc21 (stereo unspecified)	none
COc1ccc(O)c(C2=Nc3ccccc3N=C(c3ccco3)C2)c1	none
CCC(C)S(=O)(=O)c1scc(-c2ccc(Cl)cc2)c1C#N (stereo unspecified)	none
N#Cc1c(NC(=O)CSc2nnnn2-c2ccccc2)sc2c1CCCC2	none
COc1ccc(O)c(C2=NN3C(C2)c2ccccc2OC3c2ccccc2F)c1 (stereo unspecified)	Dicer processing 6.9
COC(=O)C1=C(C)NC2=C(C(=O)CCC2)C1c1ccc(C(=O)OC)cc1 (stereo unspecified)	none
CN(C)/C=N/C(=S)Nc1cccc(F)c1	none
CCOc1ccc(S(=O)(=O)n2cnc3ccccc32)cc1	Dicer processing 4.69
Cc1cc2c(cc1C)NC(=O)c1ccccc1C(c1ccccc1)=N2	Dicer processing 3.1
CCOC(=O)c1c(C)oc(-c2ccc(C)cc2)c1S(=O)(=O)Nc1cccc(C(F)(F)F)c1	none
Cc1ccc(C(=O)NNC(=O)Cc2nc(-c3ccccc3)sc2C)cc1	none
O=C(CSc1nc2ccccc2o1)N1CCc2c([nH]c3ccccc23)C1C(F)(F)F (stereo unspecified)	none
CC(=O)OCCn1c(=O)[nH]c(=O)c2nsnc21	none
CCOC(=O)c1c(NC(=O)Nc2cccc(Cl)c2)sc(C)c1-c1ccccc1	none
Cc1cc(C)c(NC(=S)NCCCN2CCOCC2)c(C)c1	none
CCC(CO)NS(=O)(=O)c1cc(-c2nnc3c4ccccc4c(C)nn23)ccc1C (stereo unspecified)	none
CCOC(=O)c1oc2ccc(Br)cc2c1NC(C)=O	none
CCOC(=O)C(Nc1ccccc1)C(=O)OCC	none
COc1ccccc1C1Nc2ccccc2NC2=C1C(=O)CC(c1cccs1)C2 (stereo unspecified)	none
COc1ccc(N2C(=O)CC(c3ccccc3)C2=O)cc1 (stereo unspecified)	Dicer processing 4.3
Cc1cc(O)c(C(C)C)cc1NS(=O)(=O)c1ccccc1	Dicer processing 4.2
C/C(=N\NC(=O)c1ccc(Cl)cc1)c1ccccc1O	Dicer processing 33
O=C1Nc2c(S(=O)(=O)Nc3ccccc3)cc(S(=O)(=O)Nc3ccccc3)c3cccc1c23	none
COc1ccc(C2CC(=O)C3=C(C2)Nc2ccccc2NC3c2cccc(O)c2)cc1OC (stereo unspecified)	Dicer processing 3.5
O=C(Oc1ccc(Cl)c2cccnc12)N1CCOCC1	none
CCOC(=O)Nc1cc(C(=O)OC)ccc1C(=O)OC	none
COc1cc(C2Nc3ccccc3NC3=C2C(=O)CC(c2ccccc2)C3)cc(Br)c1O (stereo unspecified)	Dicer processing 4.9
CCOC(=O)C(OC(=O)Nc1ccccc1)C(OC(=O)Nc1ccccc1)C(=O)OCC (stereo unspecified)	none
CC(C)(C)NC(=S)N/N=C/c1ccccc1Cl	none
Cn1cc(C(=O)O/N=C/c2ccc(Cl)cc2)c(C(F)(F)F)n1	none
O=C(O)c1cccc(CSc2cccs2)c1	none
CS/C(=N\C(=O)OC(C)(C)C)NC(=O)OC(C)(C)C	none
Clc1ccc(SCc2ccc(-c3csnn3)cc2)cc1	none
COc1cc(/C=C(\C#N)C(N)=S)cc(OC)c1OC	none
N#CCC(=O)NNC(=S)Nc1ccc(F)cc1	Dicer processing 3.3
CSC1=N/C(=C\c2ccc([N+](=O)[O-])s2)C(=O)N1CCOc1ccc(Cl)cc1	none
COc1ccc(N2CC3CCc4ccccc4C3=N2)cc1 (stereo unspecified)	none
CC1CCc2c(sc3[nH]c(=S)n(Cc4ccccc4)c(=O)c23)C1 (stereo unspecified)	none
CCCn1c(=O)c2c(nc3n2CCN3c2ccc(OC)cc2)n(C)c1=O	none
O=C(CC1SC(=Nc2ccc(C3CCCCC3)cc2)NC1=O)Nc1ccc(OC(F)(F)F)cc1 (stereo unspecified)	none
CC(=O)c1ccc(S(=O)(=O)NC(=O)NC2CCCCC2)cc1	none
Cc1ccc2nc3sc(C(=O)O)cc3cc2c1	none
CCCCNC(=O)n1nccc1-c1sc(-c2cccs2)nc1C	none
CCCCOC(=O)Nc1nc2ccc(S(C)(=O)=O)cc2s1	Dicer processing 4.81
CCCCSC1=C(C#N)C(=O)NCS1	Dicer processing 5.7
Oc1ccccc1C1=NN2C(C1)c1cc(Br)ccc1OC2c1ccsc1 (stereo unspecified)	Dicer processing 4.2
c1ccc2c(c1)oc1c(N3CCN(C4CCCC4)CC3)ncnc12	none
O=C(CSc1nnc(-c2ccco2)n1-c1ccc(OCc2ccccc2)cc1)c1ccccc1	none
Cn1c(/C=C/c2ccccc2)nc2ccccc21	Dicer processing 3.7
CCN(CC)C(=O)Oc1ccc(Br)cc1C(=O)Nc1cc(Cl)cc(Cl)c1	none
COC(=O)C1=C2C(=O)NCCN2C(C(=O)Nc2ccc(Cl)cc2)CC1=O (stereo unspecified)	none
CC(C)(C)Nc1nc(C(=O)O)nc(N2CCOCC2)n1	none
Cc1ccc(S(=O)(=O)NC(=O)Nc2ccc(CC#N)cc2)cc1	none
O=C(Nc1nc(-c2ccccc2)cs1)C1CC1	none
COc1ccc(O)c(C2=NN3C(C2)c2cccc(OC)c2OC3c2cccnc2)c1 (stereo unspecified)	none
c1ccc(-c2nc3c4ccccc4ccn3c2CN2CCOCC2)cc1	none
CCOC(=O)c1c(NC(=O)CSc2nnc(C)c(=O)[nH]2)sc2c1CCCC2	Dicer processing 3.28
O=C(Cn1c(NCCO)nc2ccccc21)c1cccc2ccccc12	Dicer processing 4.2
